Measured values from ChEMBL document CHEMBL4513216, “Probing the Open Global Health Chemical Diversity Library for Multistage-Active Starting Points for Next-Generation Antimalarials” (ACS Infect Dis, 2020).
Screen size: about 69,000 compounds; about 8,600 (12%) showed an effect of 50% or more. For the sample, strong results were picked, then their nearest neighbours and some compounds at random.

System: Plasmodium berghei
Experiment: Screen against P. berghei liver stage (PbLuc), transformed with Luciferase, at 10uM
Format: functional, HepG2
Details: tested at 10 uM

Structure (SMILES)	INHIBITION [%]
CN(C(=O)c1ccccc1N(C)S(C)(=O)=O)c1ccc(C(C)(C)C)cc1	31.2
CC(C)(C)CC(=O)NCCCn1cncn1	40.6
COCCCN1C(=O)CC[C@H]2CN(c3cc(C(N)=O)ccn3)CC[C@H]21	24.9
O=C(c1cc(F)cc(F)c1)N1CCC(O)(C(F)(F)F)CC1	25.4
O=C(NCc1cncc2c1CCN(Cc1ccccc1)C2)C1CC1	-27.9
CCN1CCc2[nH]cnc2C12CCN(C(=O)CCc1cccs1)CC2	26
Nc1nccc(C2CCN(c3cnccn3)C2)n1 (stereo unspecified)	30.5
Cc1[nH]c2ccccc2c1CCNc1ncnc2c1CCNCC2	72.1
CC1CCCN1Cc1cccc(C(=O)Nc2ccc3[nH]c(=O)oc3c2)c1 (stereo unspecified)	74.7
Cc1ccc2c(c1)CN(C(=O)c1ccccc1F)C(CN(C)C)CO2 (stereo unspecified)	23.9
Cc1ccccc1C(NC(=O)NCC1(O)CCC1)C1CC1 (stereo unspecified)	-15.9
CC(C(N)=O)S(=O)(=O)Cc1cc(Cl)c2c(c1)OCO2 (stereo unspecified)	16.7
Cn1cc(CN2CC[C@H]3O[C@@H](COCc4cccnc4)CC[C@H]32)cn1	3.11
O=C(CCCc1ccccn1)Nc1cccc(N2CCCNC2=O)c1	11.2
Cc1nc(C)n(C2CCCN(C(=O)c3cccc4cn[nH]c34)C2)n1 (stereo unspecified)	56
CCCS(=O)(=O)N1CCN(c2cc(-n3nc(C)cc3C)nc(C)n2)CC1	0.139
CN1CCN(C(=O)C2CCCc3[nH]ncc32)CC1 (stereo unspecified)	-3.12
COc1ccc(NC(=O)C2OC(c3cccs3)=NN2C(C)=O)cc1OC (stereo unspecified)	14.5
CC(=O)Nc1nc(C(=O)N2CCCC(n3nc(C)cc3C)C2)cs1 (stereo unspecified)	57.8
CCn1c(C)nnc1CN(C)C1CCN(CC2CCC2)C1 (stereo unspecified)	-4.16
CN(C)c1nccc(-c2cnc(N(C)C)[nH]c2=O)n1	13
CNC(=O)[C@H]1C[C@@H]2CN(c3cc(OC)ncn3)C[C@@H]2N1C(C)C	55.6

Structure (SMILES)	INHIBITION [%]
O=C(CNC1CCc2ncnn2C1)N(Cc1cccs1)C1CC1 (stereo unspecified)	27.7
CC(C)c1nc(CN2CCOC(Cn3cccn3)C2)no1 (stereo unspecified)	-38.7
Cc1nn(C)c2cnn(Cc3ccc(C(=O)NCC4CCCO4)o3)c12 (stereo unspecified)	17.6
c1cnc(N2CCC3(CCCN(CC4CC4)C3)CC2)nc1	61.1
COC1(CNC(=O)c2ccc(F)c(F)c2)CCSC1 (stereo unspecified)	29.6
Cc1nc(CC(=O)NCCN2CCC(c3ccccc3C)C2)cs1 (stereo unspecified)	42.4
Cn1cc(CN2CCC3(CC2)CCN(C(=O)c2cscn2)C3)cn1	38.5
CCc1cc(N(C)Cc2cc[nH]n2)n2nc(C)c(C)c2n1	81.7
Cc1nc(CN2CCC(N(C)Cc3noc(C(C)C)n3)C2)oc1C (stereo unspecified)	11.4
Cc1nc(C2CCCN2CC(=O)Nc2c(C)n[nH]c2C)no1 (stereo unspecified)	27.8
COCCN1CCN(C(C(=O)O)c2ccc(SC)cc2)CC1 (stereo unspecified)	49.4
Cc1cc(C)nc(Nc2cc(C)nc(C3CCN(C(C)C)C3)n2)n1 (stereo unspecified)	11.685
CCn1nc(C)c(CNC(=O)NCC(C)(O)c2ccc(C)o2)c1C (stereo unspecified)	-8.5
Cc1noc(CNC(=O)CN(C)c2nc3ccccc3s2)n1	-4.01
CCN(Cc1ccc2c(c1)OCCO2)C(=O)NCc1nncn1CC	11.4
Cc1ncn(CCNC(=O)Nc2ccccc2)c(=O)c1C	-10.6
COCC(=O)N1CC[C@H]2O[C@@H](C)C[C@H]2C1	-1.55
COc1ccc(CN2C[C@@H]3OCCN(c4ncccn4)[C@@H]3C2)cc1	32.4
CCS(=O)(=O)N1CCc2c(cnc(-c3cccnc3)c2C(=O)O)C1	-1.26
CCS(=O)(=O)N1CCCC(c2ccnc(N(C)C)c2)C1 (stereo unspecified)	0.301
Cn1cc(C(=O)NCC(Cc2cccc(F)c2)N2CCCCC2=O)nn1 (stereo unspecified)	6.83
COc1ncccc1CNc1snc(Cl)c1C#N	54.3

Structure (SMILES)	INHIBITION [%]
CCn1cc(NC(=O)C2CCN(Cc3noc(C4CC4)n3)CC2)cn1	18.2
CC(C)NC(=O)c1csc(NC2CC2)n1	13.9
Cn1ncc(N2CCOC(CCNC(=O)CO)C2)cc1=O (stereo unspecified)	25.8
COc1cccc(-c2noc(C3CCN(CC(N)=O)C3)n2)c1 (stereo unspecified)	41.2
COCC1c2nnn(C)c2CCN1C(=O)COc1ccccc1OC (stereo unspecified)	53
CN(Cc1noc(C(C)(C)C)n1)Cc1ccccc1N1CCCC1	-2.92
O=C(N[C@@H]1CN(Cc2cccc3[nH]ccc23)C[C@H]1O)c1cscn1	-10.8
Cc1ccc(-n2cc(C(=O)NCc3nnc4n3CCCCC4)nn2)cc1	-21.2
N#Cc1ccc(S(=O)(=O)Nc2cnn(C3CCOCC3)c2)cc1	5.51
CC(=O)NC1Cc2ccc(S(=O)(=O)NCCNc3ccccn3)cc2C1 (stereo unspecified)	-18.8
CC(Cn1ccnc1)NC(=O)C1(c2cccc(Cl)c2)CC1 (stereo unspecified)	19.4
CCn1cnnc1CNC(=O)N(C)C(C)c1cccs1 (stereo unspecified)	-41.1
CCS(=O)(=O)c1ccc(N2CCC(NC(=O)CCC(C)C)CC2)cc1	42.6
CCc1ncnc2c1CCN(Cc1nccs1)CC2	-2.41
COc1ccc2c(c1)C(C(=O)N(C)CCCc1cnn(C)c1)CC(=O)N2 (stereo unspecified)	55.4
COc1cccc(SCC(=O)N2CCCC(N3CCCC3=O)C2)c1 (stereo unspecified)	15.5
O=C(NC[C@H]1OC[C@@H](NCc2ccccc2F)[C@@H]1O)Nc1ccccc1	-13.4
O=C(c1ccoc1)N1C[C@@H]2[C@@H](C1)OCC(=O)N2Cc1cccnc1	16.8
Cc1nc2c(c(N(C)C)n1)CCN(C(=O)CN1CCC(O)CC1)C2	45.3
CNC(=O)COC1COC2(CCN(Cc3ccncc3F)CC2)C1 (stereo unspecified)	59.3
CC(C)NC1CCc2c(ccc(=O)n2CCN2CCOCC2)C1 (stereo unspecified)	73.2
COCCNS(=O)(=O)c1cccc(CSC)c1	20.2

Structure (SMILES)	INHIBITION [%]
O=C(c1cccnc1)N1Cc2[nH]nc(COCCO)c2C1	40.8
Cc1nnc(N2CC[C@H]3O[C@H](C(=O)NCc4ccccn4)CC[C@H]32)s1	21.8
Cc1cc(C(=O)N2CCCC(n3cncn3)C2)c(C)n1CC1CC1 (stereo unspecified)	-41.6
Cc1noc(C)c1C(=O)NCc1ccc(N2CCC(C)CC2)nc1	74.9
Cc1ccc(-c2nc(CN(Cc3cccs3)C3CCS(=O)(=O)C3)cs2)o1 (stereo unspecified)	87.6
CCc1nc(CCNC(=O)Nc2ccc(C(=O)NC)cc2C)cs1	1.28
CCOCC1c2c(ncn2C)CCN1C(=O)c1cnc(C)cn1 (stereo unspecified)	57.5
Cc1cnc(N2CCOC3(CCCN(c4ncccn4)C3)C2)nc1 (stereo unspecified)	0.804
COc1cn(CC(N)=O)c(CSc2nccc(C)n2)cc1=O	64.3
CCNC(=O)C1CCN(Cc2ccc(C(=O)Nc3cnns3)cc2)C1 (stereo unspecified)	12.2
CC(C)c1nccc(CN2CCCC(O)(CN(C)C)CC2)n1 (stereo unspecified)	-3.55
Cc1cnc2c(c1NCc1ccc3c(c1)OCO3)c(=O)n(C)c(=O)n2C	73.3
CCn1cnnc1CNC(=O)N1CCC(C(=O)NC)CC1	61.3
CCCN1CCc2[nH]cnc2C12CCN(C(=O)CCn1cccn1)CC2	54.8
Cc1ccccc1CSc1nc(N)cc(N2CCOCC(CO)C2)n1 (stereo unspecified)	46.6
CC(=O)N1CCC(c2n[nH]c3nccnc23)CC1	8.53
Cc1ccc(CNC(=O)CN2CCOC(Cn3cccn3)C2)s1 (stereo unspecified)	-45.4
CC(C)Nc1nc2c(s1)C(=O)CN(C(=O)NCc1ccccc1)C2	73.8
O=C(NC1CCCC1)c1ccnc(C2CCNCC2)c1	-11.3
CCOc1ccc([C@@H]2N[C@H](c3nccs3)Cc3ccsc32)cc1OC	69.25
CCNC(=O)[C@@H]1C[C@H](NC(=O)c2cc(CC)n[nH]2)CN1Cc1ccsc1	-20.5
CC(C)(C)NC(=O)C1CSCN1S(=O)(=O)c1ccccc1F (stereo unspecified)	32.7

Structure (SMILES)	INHIBITION [%]
Cc1cccc(C)c1Nc1noc2c1CN(C(=O)c1c[nH]nc1C)CC2	18.34
CN1CCNC(Cc2ccc(-c3ccncc3)cc2)C1=O (stereo unspecified)	22
Fc1ccc(-c2nnc(CN3CCCC(Cn4cncn4)C3)o2)cc1 (stereo unspecified)	-105
CC(=O)N1Cc2ccnn2CC(C(=O)NCc2cccnc2)C1 (stereo unspecified)	46.6
Cc1cccc(Cn2c3c(ccc2=O)CCN(Cc2ccoc2)CC3)n1	8.47
O=C1C[C@@H]2CC[C@H](CN1)N2c1cc(-c2ccccc2F)nc2ccnn12	-7.53
CC(=O)N1CCC2(CC1)CN(CC(C)C)CC21CCNC1=O (stereo unspecified)	-33.1
Cc1c(Cl)cccc1OCC(=O)NC1(C#N)CCSC1 (stereo unspecified)	87.2
Cc1cc(CNS(=O)(=O)CCCC#N)ccc1N(C)C	33.1
CCCc1n[nH]c(C2CN(C(=O)CCCn3cccn3)CCO2)n1 (stereo unspecified)	1.81
OC1(CNCCc2csc(-c3ncccn3)n2)CCNC1 (stereo unspecified)	39.3
Cc1cccc(C(=O)N2CCCC[C@]3(C)NC(=O)CCC[C@H]23)n1	31.6
O=C1NCC2(CCCN(Cc3ccc(Cl)s3)C2)Oc2ccccc21 (stereo unspecified)	43.7
CCCc1nc(CN2CCOC(Cn3cncn3)C2)cs1 (stereo unspecified)	5.9
CCN1C[C@H]2CCN(C(=O)c3cc[nH]n3)CC[C@H]2S1(=O)=O	63.5
CCN(CC)CCNC(=O)c1cnc(-c2ccccc2)nc1	-8.07
Cc1noc(-c2ccc(Oc3cccc(CN4CCCC4)c3F)nc2)n1	35
CCOc1ccc(N2CCCN=C2NC(=O)c2ccc(OC)cc2)cc1	-8.07
